In the library only some 0.79% were active in any assay of this set; here they are far more common.
AmpC inh detg: inhibitors of E. coli AmpC beta-lactamase with detergent; Potency, µM (highest dose often 114 µM), for the others: at the highest dose activity change, negative = inhibition, usual class: inhibitors; AID 485294; AmpC hydrolysis of nitrocefin, absorbance 480 nm, 0.01% Triton; 370,000 tested, 0.041% active; P00811;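 also: 0% = no-compound wells and -100% = no-enzyme wells; nearly all actives have a fitted effect of over 25% in size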
Target sequence (P00811 whole entry, looked up): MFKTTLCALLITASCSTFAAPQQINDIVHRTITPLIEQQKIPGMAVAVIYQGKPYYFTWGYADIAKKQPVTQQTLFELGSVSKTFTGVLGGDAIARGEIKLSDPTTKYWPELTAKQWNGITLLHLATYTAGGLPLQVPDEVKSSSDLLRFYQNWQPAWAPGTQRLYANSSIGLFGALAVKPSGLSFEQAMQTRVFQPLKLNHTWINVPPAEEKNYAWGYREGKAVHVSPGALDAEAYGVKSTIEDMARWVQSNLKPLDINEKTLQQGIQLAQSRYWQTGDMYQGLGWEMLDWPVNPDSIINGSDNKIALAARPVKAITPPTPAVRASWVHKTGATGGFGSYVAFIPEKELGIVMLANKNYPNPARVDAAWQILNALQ
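20 mM phosphate pH 7.0 + 0.01% (detergent screen) or 0.0001% Triton X-100; 5.3 nM AmpC reagent; cpd preinc 15 min RT; nitrocefin (800 uM stock) to start; A480 q20 s × 4 min; Activity was normalised to no-enzyme and no-compound control wells.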
AMA1-RON2 inh: disrupts binding of P. falciparum AMA1 to RON2; 360,000 tested, 0.2% active; AlphaScreen AMA1-biotinylated RON2 peptide binding; Potency, µM (highest dose often 58.2 µM), for inactives: at the top dose activity change, negative = inhibition, hits mostly inhibitors;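 also: 0% = vehicle wells and -100% = peptide control; nearly all actives have a fitted effect of over 45% in size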
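AMA1 (3D7) with his tag at 25 nM final met compounds first, then biotinylated RON2 peptide at 25 nM; detection used donor plus acceptor beads, 10 µg/mL apiece, read by AlphaScreen after 30 min at room temperature.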
RE007 growth inh: less growth of the S. pombe RE007 Vpr strain; S. pombe RE007 Vpr strain, BacTiter-Glo ATP luminescence, 24 h; Potency, µM (doses to about 92.2 µM), without a hit: at the highest dose activity change, negative = less growth, most hits filed as inhibitors; 360,000 tested, 0.21% active; AID 651644; active = well fitted falling curve with a large enough effect; inconclusive = small, poorly fitted or top-dose-only effect; inactive = no such curve, though single readings can be large or run the other way; also: nearly all actives have a fitted effect of over 50% in size
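Fission yeast RE007 carrying one integrated HIV-1 vpr copy, seeded at OD 0.01 in PMG+AL medium with 23 nL pinned compound. Grown 24 h at 30 degrees; viability read by BacTiter-Glo luminescence after 5 min.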
AmpC inh no detg: AmpC beta-lactamase inhibition without detergent; P00811; AmpC nitrocefin hydrolysis, absorbance 480 nm, 0.0001% Triton; AID 485341; 330,000 tested, 0.52% active; Potency, µM (highest dose often 57.1 µM), inactives show at the highest dose activity change, negative = inhibition, actives largely listed as inhibitors;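 also: plate controls were no compound for no effect and no enzyme for full effect; nearly all actives have a fitted effect of over 20% in size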
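AmpC (5.3 nM in the dispensed reagent) in 20 mM phosphate pH 7.0 with 0.01% (detergent screen) or 0.0001% Triton X-100 was preincubated with compounds for 15 min at room temperature. Nitrocefin was then added from an 800 uM solution, and hydrolysis was followed at 480 nm.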
* = called active by the depositor; [ ] = remark or other dose. Unless noted, calls follow the shape of the dose curve; as a rule, active = well fitted curve in the direction sought with a large enough effect; inconclusive = small, poorly fitted or top-dose-only effect, or another doubt; inactive = no such curve, though single readings can be large; an effect the other way counts as inactive or inconclusive. Unless noted, % is scaled to controls: 0 for no effect and ±100 for the full control effect; potency is read from the fitted curve at half-maximal effect.

For O=C(CSc1nc(C2CC2)nc2ccccc12)N1c2ccccc2Sc2ccccc21 the results were AmpC inh detg -2%, AMA1-RON2 inh 1%, RE007 growth inh 0% and AmpC inh no detg 0.32µM*.
Screening Cc1ccc(NC(=O)N2CCC(N3CCN(Cc4ccccc4)C(=O)C3=O)CC2)cc1Cl returned AmpC inh detg 2%.
`N=C(N)c1ccc(N=Nc2c(O)ccc3c2[nH]c2ccccc23)cc1` gave AMA1-RON2 inh 25µM* and RE007 growth inh -17%.
Screening COc1ccc(C2=CC(=O)C=CC2=O)cc1 returned AmpC inh detg inconclusive and AmpC inh no detg 32µM*.
COc1cc(/C=N/Nc2cccc(C)c2)cc(Br)c1O was read as AmpC inh detg -1%, AMA1-RON2 inh -3%, RE007 growth inh 266% and AmpC inh no detg 32µM*.
Screening COc1ccc(N(C(=O)Cn2nnc3ccccc32)C(C(=O)NCc2ccccc2)c2ccc(F)cc2)cc1 (configuration not stated) returned AmpC inh detg 17%.
For COc1cccc2c(=O)n(CC(=O)N3CCCCC3)ccc12 the results were AmpC inh detg 2%, AMA1-RON2 inh 1%, RE007 growth inh 0% and AmpC inh no detg 40µM*.
`CCOC(=O)c1ccc(NC(=O)c2oc(=O)c3ccccc3c2-c2ccccc2)cc1` gave AmpC inh detg 12%.
Screening COc1ccc2c(c1)-c1c(ssc1=S)C(C)(C)N2S(=O)(=O)c1ccc(C)cc1 returned AmpC inh detg -11%, AMA1-RON2 inh inconclusive, RE007 growth inh 2% and AmpC inh no detg inconclusive.
`Clc1cccc(N2CCN(c3nnnn3-c3ccccc3)CC2)c1` gave AmpC inh detg 5%, AMA1-RON2 inh 16%, RE007 growth inh 7% and AmpC inh no detg 1%.
O=C1CCCCCN1Sc1ccccc1 was read as AmpC inh detg inconclusive, AMA1-RON2 inh -1%, RE007 growth inh 13µM* and AmpC inh no detg -11%.
Screening O=[N+]([O-])c1ccccc1C=NN1CCCCCC1 returned AMA1-RON2 inh 18µM* and RE007 growth inh -22%.
For Cc1ccc(NC(=O)c2cc(N3C(=O)C=CC3=O)ccc2N2CCOCC2)cc1Cl the results were AmpC inh detg -7%, AMA1-RON2 inh 0%, RE007 growth inh 7.9µM* and AmpC inh no detg 53%.
For COC(=O)CC1Oc2ccc(F)cc2-n2cc(-c3ccc(Cl)cc3)nc21 (configuration not stated) the results were AmpC inh detg 1%.
`Cc1oc(-c2ccc(Cl)cc2)nc1CN1CCCC(C(=O)NCCc2ccc(Cl)cc2)C1` (configuration not stated) gave AmpC inh detg 18%.
CC(=O)OCC12CC(OC(=O)CC(C)C)C(C)=CC1OC1C(O)C(OC(C)=O)C2(C)C12CO2 (configuration not stated) was read as AMA1-RON2 inh -1% and RE007 growth inh 5.6µM*.
Screening CC(C)Cn1c(=O)c2ccccc2n2c(CCC(=O)N3CCN(c4ccccc4)CC3)nnc12 returned AmpC inh detg 26%.
CN(C)c1ccc(/C=C/C(=O)c2cc(Cl)ccc2O)cc1 was read as AmpC inh detg 0%, AMA1-RON2 inh 14µM*, RE007 growth inh 1% and AmpC inh no detg -27%.
Screening CCCOc1ccc(N2C(=O)CC(N3CCC(c4nncn4CC)CC3)C2=O)cc1 (configuration not stated) returned AmpC inh detg -2%, AMA1-RON2 inh -9% and RE007 growth inh 13µM*.
`Cc1cc(Nc2ccc(C)c(F)c2)n2ncnc2n1` gave AmpC inh detg -10%, AMA1-RON2 inh 10%, RE007 growth inh 4% and AmpC inh no detg 123%.
`Cc1cc(SCC(=O)OC/C(O)=C(\C#N)c2nc3ccccc3[nH]2)c(C)cc1Br` gave AmpC inh detg -6%, AMA1-RON2 inh 86%, RE007 growth inh 8% and AmpC inh no detg 10µM*.
`CC(C)(C)C(=O)Cn1c(=O)n(-c2ccc(Cl)c(Cl)c2)c(=O)c2c3c(sc21)CCCC3` gave AmpC inh detg 2%.
`O=C(COc1ccccc1)Nc1nnc(-c2ccc3c(c2)CCCC3)o1` gave AmpC inh detg inconclusive, AMA1-RON2 inh 121%, RE007 growth inh -3% and AmpC inh no detg 10µM*.
`Brc1ccc(-c2nc3ccccc3s2)s1` gave AmpC inh detg -10%, AMA1-RON2 inh 48%, RE007 growth inh inconclusive and AmpC inh no detg -19%.
Screening Cc1cc(C)cc(NC(=O)Cn2c(=O)n(-c3cc(C)cc(C)c3)c(=O)c3oc4ccccc4c32)c1 returned AmpC inh detg -6%.
Oc1ccc(-c2cn3ccccc3n2)cc1O was read as AmpC inh detg -14%, AMA1-RON2 inh 22µM* and AmpC inh no detg -10%.
For CSc1ccc(CCNC(=O)Cn2ccc3cc(S(=O)(=O)N4CCCCCC4)ccc32)cc1 the results were AmpC inh detg -1%.
Screening CCCN1CCN(c2ncnc3sc(C(=O)Nc4ccc(C(C)C)cc4)c(C)c23)CC1 returned AmpC inh detg 10%.
Screening O=C1c2cc(CO)cc(O)c2C(=O)c2c(O[C@@H]3OC(CO)[C@@H](O)[C@@H](O)[C@@H]3O)cccc21 (some centres not stated) returned AMA1-RON2 inh -10% and RE007 growth inh -2%.
Screening C=CCn1c(SCC(=O)NC2CCCC2)nc2scc(-c3ccco3)c2c1=O returned AmpC inh detg inconclusive, AMA1-RON2 inh inconclusive, RE007 growth inh 9% and AmpC inh no detg 35µM*.
`Cc1cccc(N=C2NN=C(c3ccccc3F)CS2)c1C` gave AmpC inh detg 0%, AMA1-RON2 inh -13%, RE007 growth inh 9% and AmpC inh no detg 13µM*.
CCc1cccc(N2C(=O)N(CC(=O)NCc3cccc(OC)c3OC)c3ccccc3S2(=O)=O)c1 was read as AmpC inh detg 12%.
Screening O=C(COC(=O)c1ccc(O)cc1)Nc1cccc(S(=O)(=O)N2CCCCC2)c1 returned AmpC inh detg 2%, AMA1-RON2 inh 0%, RE007 growth inh 17% and AmpC inh no detg 8.9µM*.
For COc1ccc(/C=C2\N=C(C)OC2=O)cc1OC(C)=O the results were AmpC inh detg -12%, AMA1-RON2 inh 1%, RE007 growth inh 7% and AmpC inh no detg -7%.
CCc1cc(=O)oc2cc(C)c3c(-c4ccc(F)cc4)coc3c12 was read as AmpC inh detg 2%.
Screening O=C(Nc1nc(-c2cccs2)cs1)C1=COCCO1 returned AmpC inh detg -14%, AMA1-RON2 inh 3%, RE007 growth inh 35µM* and AmpC inh no detg -18%.
COc1ccc(/C=C/C(=O)c2ccc(O)cc2)cc1COc1ccc(F)cc1 was read as AmpC inh detg 5%, AMA1-RON2 inh -8%, RE007 growth inh -16% and AmpC inh no detg 11µM*.

High-throughput results as filed in PubChem BioAssay.
